# HEK293 cAMP ctrl: counter-screen for TSHR agonists: cAMP increase in parental HEK293 | AID 938 | 73,000 compounds, 2.5% hits | parental HEK293 CNG cAMP sensor, membrane potential fluorescence | Potency, µM (top dose mostly 57.1 µM), inactives show at the highest dose activation, usual class: activators; active = well fitted activation curve with a large enough effect; inconclusive = small, poorly fitted or top-dose-only effect; inactive = no such curve, though single readings can be large or run the other way; also: % of control where 0% means no effect; nearly all actives have a fitted effect of over 55% in size
#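 Counterscreen for endogenous-receptor signalling: CNG-channel HEK 293 cells report cAMP rise by membrane depolarization. After 60 min dye equilibration with 100 uM RO 20-1724, compounds incubated 30 min before bottom-read fluorescence at 590 nm.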
# CRE Fsk mod: alters forskolin-stimulated CRE reporter signaling in CHO cells; CHO CRE-bla reporter (cAMP response element driving beta-lactamase), forskolin EC10, beta-lactamase ratio; AID 662; Potency, µM (top dose mostly 38.2 µM), inactives show at the highest dose activity change, negative = inhibition, most hits filed as activators; 71,000 compounds, 2.5% hits; active = well fitted activation curve with a large enough effect in the signal ratio, with a control signal flat, not every such curve was filed as active; inconclusive = small, poorly fitted or top-dose-only effect, or effect the other way, or a change in a side signal; the % refers to the signal ratio; also: % of control where 0% means no effect
#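 Modulation of forskolin signalling: compounds in titration series added with EC10 NKH 477 to CHO cells carrying a CRE-driven beta-lactamase reporter, 3 h, 37C. CCF4 FRET ratio (460/530 nm, ex 405 nm) gives %activity and AC50.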
# TSHR ag: TSH receptor (human) agonism. P16473. HEK293-CNG-TSHR cells (CNG channel as cAMP sensor), membrane potential dye, cAMP. Potency, µM (top dose mostly 57.1 µM), without a hit: at the top dose activation, usual class: activators. 73,000 compounds, 0.48% hits; active = well fitted activation curve with a large enough effect in the main read-out, with a control signal flat, not every such curve was filed as active; inconclusive = small, poorly fitted or top-dose-only effect, or a change in a side signal; inactive = no such curve, though single readings can be large or run the other way; % of control where 0% means no effect;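 also: the control signal comes from parental cells without the receptor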
# Target sequence (P16473 whole entry, looked up): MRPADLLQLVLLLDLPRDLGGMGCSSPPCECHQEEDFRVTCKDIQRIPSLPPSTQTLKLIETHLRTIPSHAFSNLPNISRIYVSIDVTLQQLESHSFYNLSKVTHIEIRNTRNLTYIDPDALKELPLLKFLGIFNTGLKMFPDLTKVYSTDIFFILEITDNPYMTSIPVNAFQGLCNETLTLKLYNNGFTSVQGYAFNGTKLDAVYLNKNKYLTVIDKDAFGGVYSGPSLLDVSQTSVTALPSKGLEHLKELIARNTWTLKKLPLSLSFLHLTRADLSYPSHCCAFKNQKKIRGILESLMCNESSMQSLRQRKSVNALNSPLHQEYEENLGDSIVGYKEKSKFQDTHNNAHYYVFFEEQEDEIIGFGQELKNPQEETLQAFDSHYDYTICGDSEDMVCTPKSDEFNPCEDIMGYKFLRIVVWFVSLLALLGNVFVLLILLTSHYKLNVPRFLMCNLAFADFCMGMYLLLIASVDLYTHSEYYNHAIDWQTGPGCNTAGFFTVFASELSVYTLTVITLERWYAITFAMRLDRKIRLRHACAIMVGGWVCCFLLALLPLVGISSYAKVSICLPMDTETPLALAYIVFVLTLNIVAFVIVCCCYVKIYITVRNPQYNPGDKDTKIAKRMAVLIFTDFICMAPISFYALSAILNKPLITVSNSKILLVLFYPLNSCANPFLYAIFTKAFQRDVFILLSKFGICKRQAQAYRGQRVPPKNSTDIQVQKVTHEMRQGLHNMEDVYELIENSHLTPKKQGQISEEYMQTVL
#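 HEK 293 cells stably expressing TSHR and a cAMP-gated CNG channel; parental CNG-only cells as counterscreen. Cells preloaded 60 min with membrane potential dye plus 100 uM RO 20-1724, then compound 30 min; fluorescence read at 590 nm.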
# Hsp90 Hop PPI: changes Hsp90-Hop TPR2A binding signal, up or down. AID 595. AlphaScreen TPR2A-His6 binding biotin-Hsp90 C-terminal peptide. Potency, µM (series often up to 57 µM), for the others: top-dose activity change, negative = inhibition. 71,000 compounds, 0.44% hits; active = well fitted curve in either direction with a large enough effect; inconclusive = small, poorly fitted or top-dose-only effect, or another doubt; also: % is scaled to controls: 0 for no effect and ±100 for the full control effect
# IkB sig inh: IkB pathway inhibition in ABC-DLBCL cells | AID 445 | 110,000 compounds, 0.04% hits | Potency, µM (doses to about 57.1 µM), inactives show at the highest dose IkBa stabilization activation | ABC-DLBCL IkBa-CBG/CBR dual luciferase ratio, 4 h; response scale: scaled: untreated 0%, proteasome inhibitor 100%; active = well fitted curve in the direction sought with a large enough effect in the signal ratio, not every such curve was filed as active; inconclusive = small, poorly fitted or top-dose-only effect, or a change in a side signal; the % refers to the signal ratio;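 also: the direction sought is a rising ratio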
#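 Curves were fitted separately to fusion (green), unfused (red) and ratio luminescence, then classed by r2, magnitude and activity. Cells: OCI-Ly3, 4 h compound plus doxycycline at 37C; 10 uM MG-132 defined full response.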
# * marks the source's active call; other numbers are inactive results; ? = inconclusive; / = not tested or not shown; [ ] = another dose, or the depositor's remark. In the library only some 3.5% were active in any assay of this set; here they are far more common. Potency is read from the fitted curve at half-maximal effect.
SMILES,HEK293 cAMP ctrl,CRE Fsk mod,TSHR ag,Hsp90 Hop PPI,IkB sig inh
COc1cccc(NC(=O)Cn2c(-c3nonc3N)nc3ccccc32)c1,/,/,/,/,2%
CC(C)[C@@H](CC(=O)N[C@@H]1CCNC[C@H]1C(=O)N[C@H](CC(=O)N[C@@H](CCC(=O)O)CC(=O)O)Cc1c[nH]c2ccccc12)NC(=O)C[C@H](CO)NC(=O)[C@@H]1CNCC[C@H]1N,13%,?,9%,32µM*,0%
COc1ccccc1NC(=O)Nc1nc(-c2cccnc2)nc2ccccc12,12%,-3%,6%,-6%,8%
O=C1OC2(c3cc(Br)c(O)c(Br)c3Oc3c2cc(Br)c(O)c3Br)c2c(Cl)c(Cl)c(Cl)c(Cl)c21,16µM*,?,?,?,-9%
COc1cc2c(C(=O)NC3CCCCCC3)cn(C)c(=O)c2cc1OC,22%,2µM*,20%,-2%,-1%
Cc1nc2cnc(Nc3ccccc3)nc2n(CCc2ccccc2)c1=O,?,16µM*,?,-3%,0%[11.4 µM]
COc1ccc(O[C@H]2C=C[C@@H](c3ccccc3)O[C@@H]2CO/N=C\[C@@H](C)[C@H](OCc2ccccc2)C(C)C)cc1,15%[11.4 µM],/,1%[11.4 µM],/,/
CCCCOc1ccccc1C1CC(=O)Nc2cc(OC)c(OC)cc21 (stereo not drawn),/,/,/,/,1%
COc1ccc(C(=O)OCCNC(=O)c2c(Cl)nc3ccccn23)cc1,-1%,0.4µM*,25%,0%,?
Cc1nn(-c2ccccc2)c2sc(C(=O)O)cc12,20%,?,17%,1%,5%
CCOc1ccc(CNC(=O)c2cc3c(s2)-c2ccccc2OC3)cc1,/,/,/,/,3%
COc1c(O)ccc2c1CN1CCc3cc4c(cc3[C@@H]1C2)OCO4,3%[11.4 µM],24%[7.6 µM],-1%[11.4 µM],-5%[11 µM],1%[11.4 µM]
Cc1cc2c(c(=O)n1C1CC1)C(c1cccc(Cl)c1)C(C#N)=C(N)O2 (stereo not drawn),3.2µM*,9%,?,1%,1%
O=C(CSc1nnc2scc(-c3ccccc3)n12)NCc1ccco1,1%,22%,3%,-8%,-2%
O=C1C(Cl)=C(NCCN2CCOCC2)C(=O)c2ncccc21,-14%,/,-7%,/,/
COc1ccc(CNC(=O)COC(=O)c2ccc3c(c2)OCCO3)cc1,16%,-7%,7%,4%,1%
CC(C)(C)NC(=O)NC(=O)COc1ccccn1,10µM*,-13%,?,-2%,0%
O=C(N/N=C1/C[C@@H](O)[C@@H](O)[C@@H]2[C@@H]3C(=O)N(Cc4ccc5c(c4)OCO5)C(=O)[C@H]3CC[C@@H]12)OCc1ccccc1,8%[11.4 µM],/,0%[11.4 µM],/,/
CCCCn1nnc(NC(=O)c2sc3cc(Cl)ccc3c2Cl)n1,25µM*,-5%,?,0%,-2%
Cc1cc(-c2nnco2)c(C)n1-c1ccc(F)cc1,16µM*,?,?,-5%,1%
COc1ncc2nc(-c3ccc(F)cc3)c(=O)n(C)c2n1,4%,?,0%,1%,-1%[11.4 µM]
CCOC(=O)c1c(NC(=O)CN2CCOCC2)sc2c1CCCC2,26%,13µM*,/,?,2%
COC(=O)c1cc2c(=O)n3ccccc3nc2n(C)c1=N,-1%,7.9µM*,1%,2%,-1%
CC(C)Cc1nc2oc3c(NCc4cccnc4)ncnc3c2c2c1CCC2,5%,2µM*,8%,-1%,-1%
O=c1c(-c2ccccc2)nc2cnc(Oc3ccccc3)nc2n1C1CC1,?,?,?,-1%,-1%[11.4 µM]
SMILES,HEK293 cAMP ctrl,CRE Fsk mod,TSHR ag,Hsp90 Hop PPI,IkB sig inh
O=C(Nc1ccc(F)cc1F)c1cc2c(=O)n3ccccc3nc2s1,/,/,/,/,2%
O=C(COc1ccccc1F)Nc1nnc(SCc2cc(=O)c3ccccc3[nH]2)s1,/,/,/,/,-1%
CN(C)Cc1ccccc1-c1ccc2ncnc(NCc3cccs3)c2c1,14%,-9%,12%,-7%,-2%[11.4 µM]
COc1ccc(C(=O)Nn2c(SCC(=O)NCc3ccco3)nc3ccccc3c2=O)cc1,20µM*,-6%,?,?,4%
Cc1nn(-c2ccc(F)cc2)c2sc(C(=O)O)cc12,7%,6.3µM*,9%,-3%,4%
N#Cc1cccc(-c2nc(NCc3cccnc3)c3ccccc3n2)c1,-11%,10µM*,/,-4%,1%[11.4 µM]
COc1ccc2c(c1)c1c(c(=O)n(-c3ccccc3C)c(=O)n1Cc1cccc(C(F)(F)F)c1)n2C,/,/,/,/,-1%
COc1cccc(C2=NOC(C(=O)NCc3ccccc3)C2)c1 (stereo not drawn),?,25µM*,?,1%,6%
C=CCN1CCc2cc(O)c(O)cc2[C@H](c2ccccc2)C1,16%,?,12%,-3%,0%
Cc1ccc(OCc2nnc(SCC(=O)c3ccccc3)n2Cc2ccco2)cc1,?,?,?,-4%,1%
Cc1cc(C)n(-c2nc(NCCCO)c3c4c(sc3n2)CCCC4)n1,17%,2µM*,17%,-6%,-4%
Oc1cc(O)cc(/C=C\c2ccc(O)c(O)c2)c1,-9%,-7%,2%,?,3%
O=C(CSc1nc2ccccc2c(=O)n1Cc1ccco1)c1ccc(F)cc1,25µM*,4%,?,1%,4%
CCCNc1nc2c(c(=O)[nH]c(=O)n2C)n1Cc1ccc(F)cc1,-3%,10µM*,-3%,-3%,2%
CN1CCc2c(sc3c2C(=O)NC(c2ccc4c(c2)OCO4)N3)C1 (stereo not drawn),?,0.5µM*,?,-3%,5%
Cc1occc1C(=O)N1CCN(S(C)(=O)=O)CC1,9%,-1%,0%,-2%,0%
O=C(CCc1ccccc1)Nc1c(F)c(F)c(F)c(F)c1F,16µM*,2%,?,14%,0%
COC(=O)c1ccc(C(/C=C/[C@@H](C)C(=O)NCc2cc(C)n(C)n2)NC(=O)OCc2ccccc2)cc1 (stereo partly drawn),12%,-10%,20%,-2%,/
COc1ccc(Oc2ncc3nc(-c4ccc(F)cc4)c(=O)n(CCC#N)c3n2)cc1,-16%,?,-3%,-4%,1%[11.4 µM]
CCOc1ccc(-c2nnc(SCc3nnc(-c4ccccc4)o3)n2-c2ccccc2F)cc1,13µM*,-6%,?,-2%,?
COC(=O)c1ccc(CSc2nc3ccccc3c(=O)n2Cc2ccco2)o1,7.9µM*,18%,?,2%,?
Clc1cccc(-c2cc3nc4c(c(N5CCOCC5)n3n2)CCCC4)c1,27%,?,/,?,?
COc1cccc(-n2ccnc2SCC(=O)Nc2nc3ccc(C)cc3s2)c1,/,/,/,/,5%
O=C(Cn1c(=O)n2ncnc2c2c3c(sc21)CCCC3)c1ccccc1,25µM*,17%,?,-6%,0%
CCOC(=O)c1c(C2COc3ccccc3O2)csc1NC(=O)c1ccco1 (stereo not drawn),9%,2µM*,/,-1%,1%

# Screening data (PubChem BioAssay)
